Screens (PubChem)
WRN helicase inh: inhibitors of human WRN helicase; 360,000 tested, 0.46% active; Potency, µM (top dose mostly 114 µM), inactives show top-dose activity change, negative = inhibition, most hits filed as inhibitors; WRN helicase unwinding, fluorescent forked duplex, kinetic; also: potency is read from the fitted curve at half-maximal effect; % is scaled to controls: 0 for no effect and ±100 for the full control effect; nearly all actives have a fitted effect of over 55% in size
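Kinetic fluorescence helicase assay: unwinding of a quenched forked DNA duplex (100 nM final) with 2 mM ATP final raises red fluorescence (525/598 nm). Compounds sat 15 min at room temperature with 20 nM WRN beforehand.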
Pin1 inh: blocks the human prolyl isomerase Pin1 | AID 504891 | Pin1 FP peptide displacement, HiFluor488, 10 min | Q13526 | Potency, µM (titrated, usually from 115 µM), for inactives: at the top dose activity, negative = inhibition, hits mostly inhibitors | 390,000 tested, 0.009% active; active = well fitted inhibition curve with a large enough effect in the polarisation, with a control signal flat, not every such curve was filed as active; inconclusive = small, poorly fitted or top-dose-only effect, or effect the other way, or a change in a side signal; inactive = no such curve, though single readings can be large or run the other way; the % refers to the polarisation; also: potency is read from the fitted curve at half-maximal effect; % is scaled to controls: 0 for no effect and ±100 for the full control effect
PI5P4Ka inh: blocks human PI5P4K alpha kinase activity; PI5P4Kalpha enzyme, ADP-Glo luminescence, 60 min; hits give low values; 330,000 tested, 1.2% active; P48426; max response, %; active = max response of -50% or lower; inconclusive = between -30% and -50%; inactive = -30% or higher; also: value at the top dose of about 77 µM; % is scaled to controls: 0 for no effect and ±100 for the full control effect
Target sequence (P48426 whole entry, looked up): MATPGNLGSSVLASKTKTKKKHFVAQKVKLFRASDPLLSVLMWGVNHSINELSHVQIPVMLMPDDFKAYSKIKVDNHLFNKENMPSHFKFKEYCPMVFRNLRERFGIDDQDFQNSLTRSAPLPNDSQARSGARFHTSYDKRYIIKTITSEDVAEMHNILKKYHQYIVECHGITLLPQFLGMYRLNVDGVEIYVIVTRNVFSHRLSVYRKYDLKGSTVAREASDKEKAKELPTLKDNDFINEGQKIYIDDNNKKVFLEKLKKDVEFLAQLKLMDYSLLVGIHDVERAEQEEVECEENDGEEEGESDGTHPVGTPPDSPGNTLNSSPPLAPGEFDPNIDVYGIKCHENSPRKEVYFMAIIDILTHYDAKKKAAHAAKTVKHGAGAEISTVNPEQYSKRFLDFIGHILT
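Controls without substrate or without enzyme flank wells where PI5P4Kalpha converts substrate using 5 microM ATP (final). Incubation lasts 60 minutes at room temperature; ADP formed is read by ADP-Glo luminescence.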
PGK inhibitor: T. brucei PGK inhibition; Potency, µM (doses to about 57.5 µM), for the others: top-dose activity change, negative = inhibition, actives largely listed as inhibitors; 380,000 tested, 0.043% active; AID 602233; PGK/GAPDH coupled, Kinase-Glo luminescence, 60 min; also: potency is read from the fitted curve at half-maximal effect; % is scaled to controls: 0 for no effect and ±100 for the full control effect; nearly all actives have a fitted effect of over 60% in size
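Luminescent ATP detection (Kinase-Glo Plus) follows a 60-minute room-temperature incubation, with wells lacking PGK as controls. Buffer: 100 mM TEA (pH 7.6), 5 mM MgCl2, 0.01% Tween-20. Coupling enzyme GAPDH (100 nM final) supplies unstable 1,3-BPG in-well.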
GRP78 ERSR act: ER stress response induction in glioma; U87-MG GRP78 promoter luciferase reporter, 16 h; Potency, µM, for inactives: at the highest dose activation, hits mostly activators; 420,000 tested, 0.02% active; AID 602332; also: potency is read from the fitted curve at half-maximal effect; series mostly up to about 76 µM; % of control where 0% means no effect; nearly all actives have a fitted effect of over 35% in size
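ERSR induction read as luciferase luminescence (Bright-Glo, 10 min at room temperature) in stably transfected human U87-MG glioma cells exposed to compounds for 16 h, using GRP78 as sensor.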
FEN1 inh: human FEN1 inhibition | Recombinant FEN1 flap cleavage, fluorescence, 15 min | Potency, µM (top dose mostly 114 µM), for the others: at the highest dose activity change, negative = inhibition, usual class: inhibitors | 390,000 tested, 0.35% active; also: potency is read from the fitted curve at half-maximal effect; % is scaled to controls: 0 for no effect and ±100 for the full control effect; nearly all actives have a fitted effect of over 65% in size
Target sequence (P39748 whole entry, looked up): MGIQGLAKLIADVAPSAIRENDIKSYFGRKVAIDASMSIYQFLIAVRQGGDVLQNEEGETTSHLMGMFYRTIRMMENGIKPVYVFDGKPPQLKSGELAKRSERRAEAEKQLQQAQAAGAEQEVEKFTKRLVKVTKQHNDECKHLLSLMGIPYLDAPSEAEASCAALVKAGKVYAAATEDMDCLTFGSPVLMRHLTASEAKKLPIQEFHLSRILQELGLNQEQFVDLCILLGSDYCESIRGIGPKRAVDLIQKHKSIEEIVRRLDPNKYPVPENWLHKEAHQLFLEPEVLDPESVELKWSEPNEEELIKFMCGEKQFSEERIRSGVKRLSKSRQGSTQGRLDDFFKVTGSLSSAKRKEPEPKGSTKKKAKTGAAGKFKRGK
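FEN1 at 10 nM preincubated with compounds 15 min at room temperature, then flap DNA substrate added at 50 nM final. Signal read at 0 and 15 min; concentration-response fitted with four-parameter Hill equation.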
Active calls of the source: *; i = inactive; ? = inconclusive; . = no result given; [ ] = dose if it differs, or a comment. Only some compounds are listed: those with a hit (about 1.3% of all), similar ones and a draw of the others. Unless noted, calls follow the shape of the dose curve; as a rule, active = well fitted curve in the direction sought with a large enough effect; inconclusive = small, poorly fitted or top-dose-only effect, or another doubt; inactive = no such curve, though single readings can be large; an effect the other way counts as inactive or inconclusive.

SMILES | WRN helicase inh | Pin1 inh | PI5P4Ka inh | PGK inhibitor | GRP78 ERSR act | FEN1 inh
COc1cccc(N2C(=O)c3ccccc3C2=O)c1 | . | 8% | . | . | . | .
S=c1[nH]nc(Nc2cccc(Cl)c2)s1 | -5% | 0% | -55* | -3% | -2% | -7%
O=C(CN1C(=O)/C(=C/c2ccco2)SC1=S)Nc1ccc(O)c(C(=O)O)c1 | -1% | . | ? | ? | 0% | ?
CCCS(=O)(=O)NCc1c(C)ncc2c1CCN(C(=O)/C=C/c1ccc(F)cc1F)C2 | . | . | . | . | -4% | .
COC(=O)c1cc(CNC(=O)c2ccc(N(C)C)cc2)cc(NC(=O)c2ccccc2Cl)c1 | . | . | . | . | -4% | .
O=C(NCC1Cc2cccc(-c3cncnc3)c2O1)C1CC1 (stereo not given) | . | . | . | . | -3% | .
Cc1ccc(S(=O)(=O)/N=C2/NC(=O)/C(=C/c3ccc(Br)o3)S2)cc1 | ? | -20% | -27 | -8% | -2% | -16%
O=c1/c(=C\c2cc([N+](=O)[O-])cc([N+](=O)[O-])c2O)sc2nc3ccccc3n12 | 35µM* | ? | -95* | ? | -1% | 56µM*
Cc1nn(C)c(C)c1/C=C1/SC(=S)NC1=O | -2% | 2% | -78* | -5% | -3% | -1%
CC1(C)OC(C)(C)/C(=C/Nc2ccc(O)cc2)C1=O | -27%[57.1 µM] | ? | -70* | -11% | -2% | -1%
c1ccc(SSc2ccccn2)nc1 | 22µM* | -2% | -23 | i | -6% | ?
COc1ccc(CN2CCC3(CC2)c2ccccc2[C@@H](NC(=O)c2ccccc2)[C@@H]3O)cc1O | . | . | . | . | 0% | .
O=C(Nc1cccc(N2CCC(NCc3cnn(-c4ccccc4)n3)CC2)c1)c1cccnc1 | . | . | . | . | -5% | .
Cc1cc(C)n(-c2cccc(C(=O)NCC3Cc4cccc(-c5cccnc5)c4O3)c2)n1 (stereo not given) | . | . | . | . | -2% | .
Cc1cccc2cc(CNCCCN3CCCC3=O)c(N3CCN4CCCC4C3)nc12 (stereo not given) | . | . | . | . | -2% | .
Cc1cccc(OC2=NS(=O)(=O)c3ccccc32)c1 | . | 2%[163 µM] | . | . | . | .
CCC(C)C1OC2(C=CC1C)CC1CC(C/C=C(\C)C(OC3CC(OC)C(OC4CC(OC)C(NC(C)=O)C(C)O4)C(C)O3)C(C)/C=C/C=C3\COC4C(O)C(C)=CC(C(=O)O1)C34O)O2 (stereo not given) (tested in a mixture with another compound) | . | . | . | . | -11% | .
c1cnc2cc3c(cc2n1)[C@@H]1CNC[C@@H]3C1 | . | . | . | . | -1% | .
Clc1ccc(CN(CCCNc2ncnc(NCCCc3cnc[nH]3)n2)c2ccc(Br)cn2)cc1Cl | . | 4% | . | . | . | .
O=C(NCC1Cc2cccc(-c3cccnc3)c2O1)c1ccc2cc[nH]c2c1 (stereo not given) | . | . | . | . | 0% | .
C[C@@H](NC(=O)c1nc[nH]c1C(=O)N[C@@H](Cc1ccccc1)C(=O)OCc1ccccc1)c1ccccc1 | -10% | 1% | -2 | i | -2% | ?
COc1cc(/C=C2\C(=O)NN(c3ccccc3)C2=O)cc([N+](=O)[O-])c1O | ? | . | -70* | -13% | -4% | ?
CCS(=O)(=O)C1=NSC2=NC(=O)/C(=C\c3ccc(OC(=O)c4ccco4)c(OC)c3)C(=N)N21 | -29% | ? | -66* | i | 4% | -8%
O=c1oc2c(O)c(O)cc3c(=O)oc4c(O)c(O)cc1c4c23 | . | ? | -100* | 0.89µM* | ? | 1.6µM*
COc1ccccc1CN1CCOc2ccc(CN3CCC(Oc4cccnc4)CC3)cc2C1 | . | . | . | . | -2% | .
SMILES | WRN helicase inh | Pin1 inh | PI5P4Ka inh | PGK inhibitor | GRP78 ERSR act | FEN1 inh
C=C(/C=C/c1ccc(N(C)C)cc1)c1nc2ccccc2s1 | . | . | . | . | -9% | 25µM*
O=c1c2ccccc2sc2c(CO)ccc(NCCN3CCCCC3)c12 | -6%[11.6 µM] | 9% | 14 | -6% | -1% | 40µM*
Cc1ccc2nc(Cl)c(-c3ccccc3)cc2c1 | 5% | -7% | 23 | -7% | 5% | -21%
Cc1ccc(CN2CCc3nnc(C(NS(C)(=O)=O)C(C)C)n3CC2)cc1C (stereo not given) | . | . | . | . | -3% | .
O=[N+]([O-])c1ccc(Cl)cc1C=NNc1ccccn1 | -2% | 0% | -1 | -6% | -1% | -3%
O=C(O)CN1C(=O)/C(=C\c2cc(Br)ccc2OCc2ccccc2Cl)SC1=S | 56µM* | . | 0 | -13% | 0% | ?
COc1cc(/C=C2\SC(=S)N(NS(=O)(=O)c3ccccc3)C2=O)cc(OC)c1OC | -27% | -1% | -29 | -3% | 2% | -16%
O=C1c2ccccc2C(=O)N1c1cccc2cnccc12 | . | -7% | . | . | . | .
Cc1ccc(C)c2c1NC(C(=O)O)C1CC=CC21 (stereo not given) | . | . | . | . | -5% | 18µM*
CC(=O)c1cccc(N2Cc3ccccc3C2=NC(=O)CCl)c1 | -19% | -2% | -70* | -2% | 4% | -10%
NC(=O)c1cc([N+](=O)[O-])ccc1NCCN1C(=O)c2ccc(C(=O)O)cc2C1=O | -19% | -3% | -87* | 2% | -2% | -13%
Cc1c(P(=S)(c2ccccc2)c2ccccc2)c2ccccc2n1C(=O)Cc1ccccc1 | . | 8% | . | . | . | .
Cc1ccc(S(=O)(=O)N(CC(=O)Nc2ccccc2C(=O)O)c2cccc(Cl)c2C)cc1 | 1%[11.6 µM] | ? | ? | -2% | -5% | 11%
Cc1cc(C)cc(N2C(=O)C=CC2=O)c1 | 20µM* | 2% | ? | 5% | -14% | -13%
CCOC(=O)C1=C(O)c2ccccc2C(=O)/C1=C\c1ccc(CC)cc1 | 56µM* | -5% | . | i | ? | ?
CCn1c2ccccc2c2cc(CN3CCOc4ccc(C(O)c5cccnc5)cc4C3)ccc21 (stereo not given) | . | . | . | . | -3% | .
O=C1N=c2ccc([N+](=O)[O-])cc2=C1c1sc(=O)[nH]c1O | ? | ? | -54* | 0% | -5% | ?
O=C(CSC(=S)N1CCCC1)Nc1cc2c(cc1Br)OCCO2 | 3% | -13% | -2 | -2% | -4% | 5%
COc1cc(/C=C/[N+](=O)[O-])ccc1OCc1cccc(C(=O)O)c1 | 20µM* | 28µM* | -55* | ? | -14% | 50µM*
CCOC(=O)c1ccc(CC(=O)c2ccc(O)c(O)c2O)o1 | ? | -10% | ? | -3% | -3% | 14µM*
CC(=O)c1ccc(-n2c(CCC(=O)O)ccc2-c2cccs2)cc1 | -8% | 29% | . | 3% | 0% | 10%
CC/C=C\C/C=C\C/C=C\CCCCCCCCCCCC(=O)O | . | . | . | . | -3% | .
